# From ChEMBL document CHEMBL4296182, “CO-ADD screening of NIH NCI Diversity Set V”
# For part of these data: Entries with a potency or affinity are not part of this list.
# Experiments:
# [1] = tested on: Staphylococcus aureus; experiment: Antibacterial activity against Staphylococcus aureus MRSA ATCC 43300 (CO-ADD:GP_020); MIC in CAMBH media using NBS plates, by Resazurin F(560/590); format: functional; settings: Concentration 20 uM, ASSAY_TEST Inhibition of Bacterial Growth, detection method Resazurin, Fluorescence (ex560/em590), MEDIA CAMHB, plate type 384well, CORNING #3640, time 18 hr
# [2] = tested on: Acinetobacter baumannii; experiment: Antibacterial activity against Acinetobacter baumannii ATCC 19606 (CO-ADD:GN_034); MIC in CAMBH media using NBS plates, by Resazurin F(560/590); format: functional; settings: Concentration 20 uM, ASSAY_TEST Inhibition of Bacterial Growth, detection method Resazurin, Fluorescence (ex560/em590), MEDIA CAMHB, plate type 384well, CORNING #3640, time 18 hr
# [3] = tested on: Escherichia coli; experiment: Antibacterial activity against Escherichia coli ATCC 25922 (CO-ADD:GN_001); MIC in CAMBH media using NBS plates, by Resazurin F(560/590); format: functional; settings: Concentration 20 uM, ASSAY_TEST Inhibition of Bacterial Growth, detection method Resazurin, Fluorescence (ex560/em590), MEDIA CAMHB, plate type 384well, CORNING #3640, time 18 hr
# [4] = tested on: Klebsiella pneumoniae; settings: Concentration 20 uM; ASSAY_TEST Inhibition of Bacterial Growth; detection method Absorption (OD600); MEDIA CAMHB; plate type 384well; NBS; CORNING #3640; time 18 hr
# [5] = tested on: Candida albicans; settings: 20 µM
# [6] = tested on: Cryptococcus neoformans; settings: Concentration 20 uM; ASSAY_TEST Inhibition of Fungal Growth; detection method Resazurin; Absorption (OD600-OD570); plate type 384well; NBS; CORNING #3640
Compound,Inhibition [1],Inhibition [2],Inhibition [3],Inhibition [4],Inhibition [5],Inhibition [6]
COc1ccc2c(c1)C13CCN(C)C(C2)C1CCC1(C3)OCCO1 (configuration not stated),-3.64%,10.92%,9.14%,10.59%,2.14%,-7.98%
CC(C)(C)n1cc(C(=O)c2ccccc2)cc1-c1ccccc1,20.55%,13.8%,7.58%,11.31%,3.13%,-8.32%
O=C(Oc1ccccc1)N(c1ccccc1)c1ccccc1,13.05%,1.09%,9.21%,3.21%,5.51%,-11.03%
COc1ccccc1[As](=O)(O)CC(O)COc1ccc(Cl)cc1Cl (configuration not stated),12.48%,-14.57%,17.37%,8.74%,-1.45%,-2.68%
Cc1nccc2c1[nH]c1cc(O)ccc12,18.39%,-8.06%,7.41%,20.45%,2.57%,-8.88%
CN1CCC2(O)OCCCC2C1 (configuration not stated),3.54%,-13.99%,3.03%,26.78%,1.09%,3.57%
CNC(=O)Oc1ccc(N(C)C)cc1C(C)C,11.71%,-2.68%,9.69%,11.23%,-1.51%,-12.66%
O=C1C[C@@H]2OCC=C3C[N+]4([O-])CC[C@]56c7ccccc7N1[C@H]5[C@H]2[C@H]3C[C@@H]64 (some centres not stated),-3.57%,-14.45%,1.56%,13.5%,3.06%,-6.02%
ClC1=C(Cl)C(Cl)=C(Cl)C1=C/C=C/c1ccccc1,-15.24%,-5.13%,-15.65%,6.7%,5.69%,2.88%
C[C@]12CC[C@@H]3c4ccc(OC(=O)N(CCCl)CCCl)cc4CC[C@H]3[C@@H]1CC[C@@H]2O [ESTRAMUSTINE],12.2%,-4.55%,-3.6%,12.05%,11%,-2.85%
N#CC(C#N)=Cc1ccc(C=C(C#N)C#N)cc1,-4.05%,-13.9%,2.09%,11.67%,36.5%,-3.4%
O=S(=O)(F)c1ccc2nc(-c3cccc(Sc4ccccc4)c3)cc(Cl)c2c1,0.33%,-14.47%,10.15%,9.08%,7.93%,-2.04%
COc1ccc2c(c1O)[C@]13CCN(C)[C@H](C2)[C@@H]1CCC(=O)C3,-1.15%,-13.17%,7.37%,14.9%,0.05%,-12.71%
O=[As](O)(O)c1ccc(/N=N/c2ccc(O)cc2)cc1,-11.42%,-13.35%,0.89%,15.09%,7.76%,-3.57%
COc1ccc(C2=CC(c3ccc(OC)c(OC)c3)c3c(c4ccccc4oc3=O)O2)cc1OC (configuration not stated),20.66%,-10.24%,10.7%,7.71%,5.25%,-11.5%
O=C(OC1CCCCC1)c1ccccc1C(=O)OC1CCCCC1,-2.45%,-19.72%,-0.16%,3.51%,7.38%,-2.99%
COc1ccccc1NC(=O)Oc1cccc(OC(=O)c2ccccc2)c1,4.53%,-1.36%,-8.4%,19.47%,8.34%,-0.97%
O=C(Nc1ccc(F)cc1)Oc1cccnc1O,10.32%,2.12%,1.72%,11.14%,5.85%,-4.36%
C/C=C(/C)C(=O)O[C@H]1CCN2CC=C(COC(=O)[C@@](O)([C@H](C)OC)C(C)(C)O)[C@H]12,10.77%,-8.86%,10.49%,12.46%,-1.68%,-5.72%
CCC(CO)NC(=O)C1C=C2c3cccc4[nH]cc(c34)CC2N(C)C1 (configuration not stated),1.02%,14.09%,-11.63%,10.28%,-0.04%,5.57%
SC1=NC2(CCCCC2)NC12CCCCC2,8.84%,6.83%,-0.29%,17.38%,4.26%,-3.97%

Compound,Inhibition [1],Inhibition [2],Inhibition [3],Inhibition [4],Inhibition [5],Inhibition [6]
O=C(NCCCN1CC1)Nc1cccc2ccccc12,-3.04%,12.11%,-2.13%,20.16%,1.47%,1.2%
Cc1ccc(N2C(=O)C(=CN)C(=O)N(c3ccc(C)cc3)C2=O)cc1,17.58%,4.93%,4.14%,11.65%,-1.3%,-7.68%
CN1CCN(c2nc(N)cc(O)n2)CC1,-8.8%,13.73%,3.5%,7.87%,7.43%,-4.09%
NC(=O)c1ccc(C(=O)Nc2ccc([As](=O)(O)O)cc2)cc1,11.66%,7.33%,15.44%,11.59%,-0.15%,-8.21%
C(=C\c1ccncc1)/c1ccncc1,-0.23%,-2.33%,7.13%,5.66%,-2.45%,-3.12%
N=C(N)N/N=C/c1c(Cl)cccc1Cl [GUANABENZ],5.03%,-12.8%,13.45%,13.62%,-0.73%,-12.66%
NC=C1C(=O)N(c2ccccc2)C(=O)N(c2ccccc2)C1=O,-9.39%,5.08%,6.01%,10.61%,0.46%,-6.24%
C=C1C/C(=C/C)C(=O)O[C@@H]2CCN3CC=C(COC(=O)[C@]1(C)O)[C@H]23 [SENECIPHYLLINE],11.97%,-14.61%,-0.27%,22.67%,-1.29%,-12.96%
O=[N+]([O-])c1cc([As](=O)(O)c2ccc(O)c([N+](=O)[O-])c2)ccc1O,9.78%,5.09%,4.17%,5.87%,-1.08%,-7.3%
Cc1cc(OCCN2CC2)c2ccccc2n1,14.36%,-8.46%,11.83%,5.11%,-2.14%,-8.85%
O=c1nc(C(F)(F)C(F)(F)C(F)(F)F)[nH]o1,8.37%,8.1%,-1.78%,12.08%,3.43%,-2.86%
CC(=O)Nc1cc([As](=O)(O)O)ccc1O [ACETARSONE],12.71%,13.01%,0.28%,16.86%,1.06%,-8.45%
COC(=O)c1nc(-c2ccc3c(n2)C(=O)C(N)=C(OC)C3=O)c(N)c(-c2ccc(OC)c(OC)c2O)c1C,-0.84%,-9.1%,8.8%,8.38%,-0.15%,0.31%
CC(CC(C#N)(c1ccccc1)c1ccccc1)N1CCCCC1 (configuration not stated),-22.27%,-8.26%,-18.71%,1.48%,0.01%,28.3%
CN(C)C1CCc2[nH]c3c(F)cc(F)cc3c2C1 (configuration not stated) [FLUCINDOLE],8.89%,9.46%,1.82%,23.22%,2.28%,-13.31%
O=C1CCCN1CC#CCN1CCCC1 [OXOTREMORINE],-8.85%,7.42%,9.1%,1.39%,0.18%,-12.14%
C1CC2NCCC3NCCC(N1)N32 (configuration not stated),9.55%,-9.44%,11.78%,14.06%,-0.83%,-3.22%
CC[C@@]1(O)C(=O)OCc2c1cc1n(c2=O)Cc2cc3c(N)cccc3nc2-1 [9-AMINOCAMPTOTHECIN],34.7%,-5.64%,12.69%,8.25%,4.9%,-6.8%
CN1C2CCC1[C@@H](COC(=O)c1ccccc1)[C@@H](O)C2 (some centres not stated),0.35%,15.38%,-10.56%,17.19%,4.47%,-7.25%
CCN1CCc2ccccc2C1,13.64%,-13.05%,15.08%,8.74%,0.25%,-10.24%
O=C(O)CCCC[C@@H]1SC[C@@H]2NC(=O)N[C@@H]21 [BIOTIN],10.18%,-16.1%,8.51%,5.79%,1.63%,-9.23%
